# Screens: PubChem BioAssay, National Center for Advancing Translational Sciences (NCATS)
# Sm TGR block: S. mansoni TGR enzyme inhibition; Q962Y6; purified TGR, DTNB reduction, TNB absorbance 405 nm; Potency, µM (titrated, usually from 114 µM), without a hit: top-dose activity change, negative = inhibition, most hits filed as inhibitors; actives 3% (n = 360,000); AID 485364; further: potency means the concentration at half of the fitted maximal effect; on the % scale 0 is the no-effect control and ±100 the full control effect; nearly all actives have a fitted effect of over 60% in size
#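 First, TGR (20 nM dispensed) and NADPH were mixed with compound. Second, a 15 min room-temperature incubation followed. Third, further NADPH and then DTNB were added to start the reaction. Finally, TNB absorbance was monitored kinetically.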
# LmPK inh: inhibitors of Leishmania mexicana pyruvate kinase; actives 0.37% (n = 290,000); AID 1721; Q27686; Potency, µM (highest dose often 57.5 µM), inactives show at the top dose activity change, negative = inhibition, usual class: inhibitors; purified LmPK, Kinase-Glo ATP luminescence, 1 h; further: potency means the concentration at half of the fitted maximal effect; on the % scale 0 is the no-effect control and ±100 the full control effect
# Target sequence (Q27686 whole entry, looked up): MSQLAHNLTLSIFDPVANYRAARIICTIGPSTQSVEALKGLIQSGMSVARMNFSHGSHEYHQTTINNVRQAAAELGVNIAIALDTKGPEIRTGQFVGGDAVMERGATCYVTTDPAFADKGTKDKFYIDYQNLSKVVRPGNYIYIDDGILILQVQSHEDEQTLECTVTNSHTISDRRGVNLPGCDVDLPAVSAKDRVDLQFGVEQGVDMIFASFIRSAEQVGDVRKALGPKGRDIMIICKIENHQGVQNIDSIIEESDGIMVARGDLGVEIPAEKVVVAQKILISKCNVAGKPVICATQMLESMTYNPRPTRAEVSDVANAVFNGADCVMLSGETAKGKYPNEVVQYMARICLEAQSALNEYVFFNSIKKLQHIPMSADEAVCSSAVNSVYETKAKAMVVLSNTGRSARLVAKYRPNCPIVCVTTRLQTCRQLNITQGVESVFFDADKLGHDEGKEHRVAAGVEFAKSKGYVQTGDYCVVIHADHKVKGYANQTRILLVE
#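 ATP generated from ADP (0.1 mM) and PEP (0.5 mM) by 0.1 nM LmPK over 1 h at room temperature (pH 7.2 imidazole buffer) was detected by coupled luciferase luminescence. Values were normalized to uninhibited and no-enzyme wells.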
# Tb PYK inh: T. brucei pyruvate kinase inhibition; Potency, µM (titrated, usually from 76.8 µM), for the others: at the highest dose activity, negative = inhibition, hits mostly inhibitors; actives 0.12% (n = 410,000); TbPYK enzyme, Kinase-Glo Plus ATP luminescence, 45 min; Q57TT1; AID 624173; further: potency means the concentration at half of the fitted maximal effect; on the % scale 0 is the no-effect control and ±100 the full control effect; nearly all actives have a fitted effect of over 50% in size
#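 Glycolytic pyruvate kinase of T. brucei was incubated with substrate, test compound and 130 uM ADP for 45 minutes at room temperature. Luminescent Kinase-Glo Plus signal was measured after 10 minutes.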
# Shiga toxin inh: inhibitors of Shiga toxin in Vero cells | Vero cells, Shiga toxin protein synthesis inhibition reporter | inhibition, % at 38.7 µM | actives 9.2% (n = 290,000); in the data active means inhibition mostly above about 28%, no sharp cut-off; inactive means mostly below about 43%; further: 0% is about no effect
# Giardia FBPA inh: blocks Giardia fructose-bisphosphate aldolase activity. purified Giardia FBPA. Potency, µM (top dose mostly 59.6 µM), for the others: at the top dose activity, negative = inhibition, hits mostly inhibitors. actives 0.71% (n = 290,000). AID 2451; further: potency means the concentration at half of the fitted maximal effect; on the % scale 0 is the no-effect control and ±100 the full control effect; nearly all actives have a fitted effect of over 55% in size
#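 Giardia FBPA (40 nM reagent) was preincubated 10 min at RT with compound (up to 57.5 uM final), then substrate plus GAPDH/TPI/NAD/arsenate coupling system with diaphorase/resazurin was added; resorufin fluorescence (525/598 nm) was read after 20 min.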
# Cycloheximide cs: counter-screen hit for Shiga toxin inhibitors, cycloheximide; cell reporter, cycloheximide protein synthesis inhibition counterscreen; max response, %; actives 12% (n = 300,000); in the data active means max response mostly above about 13%, no sharp cut-off; inactive means mostly below about 14%; further: read at 38.3 µM for the half of the compounds with a filed dose; 0% is about no effect
# Active calls of the source: *; u = inconclusive; x = no result given; [ ] = dose if it differs, or a comment. The sample as a whole holds a higher share of hits than the screen did. Unless noted, the call rests on the fitted dose curve; in most records, active means well fitted curve in the direction sought with a large enough effect; inconclusive means small, poorly fitted or top-dose-only effect, or another doubt; inactive means no such curve, though single readings can be large; an effect the other way counts as inactive or inconclusive.
SMILES,Sm TGR block,LmPK inh,Tb PYK inh,Shiga toxin inh,Giardia FBPA inh,Cycloheximide cs
C=Cc1cc(F)c(S(=O)(=O)N2CCN(S(=O)(=O)c3ccc4c(c3)OCCO4)CC2)cc1F,x,x,x,-12.9,x,-9.6
Cc1cc(C)c2nc3sc(=Cc4ccc(-c5ccccc5C(=O)O)o4)c(=O)n3c2c1,x,x,-17.3%,x,x,x
O=C(NC1CCCCCC1)C(=S)NCCc1ccccc1,3.6%,-2.0%,-14.8%,-7.4,-15.0%,7.9
Cc1ccc2cccc(OCC(=O)Nc3ccc4c(c3)OCO4)c2n1,0.9%,-4.3%,0.7%,47.8,-8.7%,-3.1
Cc1cccc(NC(=O)[C@@H](NC(=O)[C@@H]2Cc3ccccc3CN2)C(C)C)c1,3.2%,9.3%,11.8%,10.0,-26.3%,4.7
CC(C)COc1ccc(C(=O)Nc2onc3c2CCCC3)cc1,5.4%,x,-9.9%,x,x,x
O=C(NC1CCCCC1)C(=S)NCc1ccccc1,6.9%,0.3%,-9.2%,82.7*,2.4%,20.9*
Cc1ccc(SCc2cc(-c3ccc(Cl)cc3)no2)cc1,0.8%,10.9%,-12.3%,-6.9,0.3%,1.9
COc1ccc(C(=O)NCC(c2ccc3c(c2)OCO3)N2CCN(C)CC2)cc1OC (stereo not drawn),5.0%,x,0.7%,x,x,x
CCNc1nc(N)nc(-c2cc(Cl)ccc2O)n1,3.0%,-1.3%,-2.4%,56.3*,0.6%,48.7*
C=CCCCCCCCCC(=O)OC,x,x,-5.6%,x,x,x
CC(OC(=O)CCNS(=O)(=O)c1ccc(Cl)cc1)C(=O)N(C)Cc1ccccc1 (stereo not drawn),x,x,-0.2%,x,x,x
CCC(C)(C#CCN1CCCCC1)OCCC#N (stereo not drawn),39.8µM*,6.9%,-3.7%,-2.0,-3.4%,-3.5
Cc1cc(C)n(-c2nc3ccccc3c(=O)n2OCC#N)n1,5.5%,-4.7%,-5.9%,115.1*,8.5%,38.3*
NC(=O)c1ccc(NC(=O)CCc2nc3ccccc3s2)cc1,0.8%,-2.1%,0.7%,17.0,-8.8%,12.3*
Cn1c(C(=O)NCCc2c[nH]c3ccccc23)cc2sccc21,0.1%,8.6%,-0.3%,89.3*,12.1%,82.4*
O=c1nc(N2CCOCC2)nc(N/N=C/c2ccc3c(c2)OCO3)[nH]1,6.9%,-5.9%,8.6%,-2.4,-14.9%,-2.5
COc1cccc(-c2noc(CCCC(=O)NCc3ccco3)n2)c1,44.7µM*,x,-1.6%,x,x,x
Clc1ccc(-c2noc(COc3ccccc3)n2)cc1,-26.6%,-2.7%,8.2%,23.5,3.2%,-1.8
Cc1ccc(NC(=O)Cn2c(=O)cc(-c3ccccc3)c3c(C)nn(C)c32)c(Cl)c1,1.5%,x,1.0%,x,x,x
N#CC(C(=O)Nc1ccccc1)=C1Nc2ccccc2N1,-21.1%,4.3%,-2.1%,74.6*,-14.7%,30.4
COc1cccc2oc(-c3ccccc3)cc(=O)c12,x,x,x,32.9*,-6.4%,29.2*
CSCC[C@H](NC(=O)[C@@H]1Cc2ccccc2CN1)C(=O)Nc1ccc2c(c1)OCCO2,-10.7%,-6.4%,1.0%,87.5*,-23.3%,51.7*
C=CCNC(=O)c1ccc(C2SCC(=O)N2Cc2ccco2)cc1 (stereo not drawn),28.2µM*,3.7%,-13.1%,16.1,2.6%,-0.3
COc1cc(Cl)ccc1OCc1cc(C(=O)NC2CCc3ccccc32)no1 (stereo not drawn),8.1%,6.6%,-6.7%,13.6,x,3.3
SMILES,Sm TGR block,LmPK inh,Tb PYK inh,Shiga toxin inh,Giardia FBPA inh,Cycloheximide cs
CC(C)c1ccc(NC(=O)C(c2ccccc2)N2CCOCC2)cc1 (stereo not drawn),1.5%,4.2%,-7.2%,4.3,-2.6%,2.0
Cc1nc2cc(NC(=O)Nc3nccs3)ccc2n1C,9.1%,-7.3%,0.0%,35.2*,-6.7%,21.6*
Cc1ccccc1OCC(=O)Nc1ccc2c(c1)OCO2,3.8%,2.2%,-11.3%,157.0*,4.3%,32.2*
CCn1c(C)c(C(=O)O)c2cc(OC)c3ccccc3c21,38.2%,0.6%,-10.1%,-6.5,-0.7%,-3.4
COc1ccccc1CNc1nc(-c2ccco2)nn1C(=O)c1ccccc1[N+](=O)[O-],89.1µM*,x,-9.0%,x,x,x
N#C/C(=N\Nc1ccc(F)cc1)C(=N)N1CCCCCC1,-0.6%,-0.6%,0.5%,58.1*,-12.7%,26.8*
COc1ccccc1OCc1cc(-c2ccccc2)no1,-3.1%,-0.6%,0.9%,89.5*,-3.4%,68.2*
COCCNC(=O)c1ccc2c(c1)NC(=O)C(CS(=O)(=O)Cc1ccc(F)cc1Cl)N2 (stereo not drawn),-9.2%,x,1.5%,x,x,x
O=C(Nc1ccccc1C(=O)Nc1ccccn1)c1ccc([N+](=O)[O-])cc1,x,-2.1%,-2.0%,11.3,0.4%,-3.3
OC1(c2cccc(C(F)(F)F)c2)CCN(c2ccc(-c3ccccc3)nn2)CC1,-2.4%,-2.0%,0.0%,67.5*,6.0%,38.0*
CCc1nc(Nc2ccccc2)c2oc3ccccc3c2n1,-18.9%,2.4%,x,3.8,-23.4%,16.7
O=C(NCCNc1ccc(Cl)cc1[N+](=O)[O-])c1cccnc1,-0.5%,2.7%,-0.8%,-3.3,-3.2%,-3.4
COc1ccc(NC(=O)C2CCCN(S(=O)(=O)c3ccc4c(c3)CCCC(=O)N4)C2)cc1OC (stereo not drawn),-4.4%,x,-0.5%,x,x,x
O=C(CNC(=O)c1ccc(Br)cc1)c1ccccc1,-7.8%,-8.2%,1.0%,29.4*,7.3%,28.4*
Cc1cccc(-c2nnn3c2nc(NCc2ccccc2)c2ccccc23)c1,3.5%,x,-0.7%,x,x,x
O=C(c1ccco1)N1CCN(C(c2ccccn2)c2nnnn2C2CCCC2)CC1 (stereo not drawn),u,-6.9%,-8.4%,86.4*,2.5%,36.6*
Clc1ccc(CSc2nnc(-c3cccnc3)n2Cc2ccco2)c(Cl)c1,14.1µM*,1.1%,-14.8%,-15.5,8.8%,-1.1
C#CCNC(=O)C1CCN(c2cc(C)nc(-c3ccccc3)n2)CC1,x,-0.1%,-2.6%,-6.6,1.6%,-2.4
CCn1cc(C(=O)N2CCN(c3cccc(C)c3C)CC2)c2cc(OC)c(OC)cc2c1=O,5.4%,x,-1.4%,x,x,x
Oc1ccccc1C=NN=C1c2ccccc2-c2ccccc21,x,x,-7.4%,x,x,x
CC(=O)NCCC(=O)N1CCCC(CNC(=O)c2ccc(-c3ccccc3)cc2)C1 (stereo not drawn),5.4%[57.1 µM],-1.9%,-4.8%,27.1,-1.5%,14.6*
Cc1[nH]c2ccccc2c1C(O)c1ccncc1 (stereo not drawn),25.1µM*,-1.9%,-2.6%,-15.8,3.4%,0.9
COc1ccc(C(=O)Nc2nnc(SCc3cc(=O)n4cc(Cl)ccc4n3)s2)cc1,-6.8%,x,-7.2%,x,x,x
O=C(Nc1ccc(Cl)cn1)c1ccc(-c2ccc(Cl)c(Cl)c2)o1,x,x,2.5%,x,x,x
CC(=O)c1c(C)cc(C)c(CSc2nnc(-c3ccco3)o2)c1C,2.7%,-7.0%,-1.7%,-28.5,-11.5%,-1.5
